Rows were chosen to be rich in hits. Some 10% of all compounds tested hit in one or more screens of this group.
KB-3-1 tox = kills parental KB-3-1 adenocarcinoma cells | KB-3-1 viability, CellTiter-Glo ATP luminescence, 72 h | hit rate 1.4% among 400,000 | Potency, µM (highest dose often 46.1 µM), hits mostly cytotoxic; further: on the % scale 0 is the no-effect control and ±100 the full control effect; nearly all actives have a fitted effect of over 60% in size
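72 h, 37 °C compound treatment of KB-3-1 parental cells; CellTiter-Glo added, 10 min, luminescence read. Data corrected against DMSO-only plates and normalized before curve fitting.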
MCF10A rereplic = DNA re-replication induction in MCF 10a cells; MCF 10A DNA re-replication, Hoechst nuclear intensity, 48 h; Potency, µM (highest dose often 46.1 µM), for the others: top-dose activity, positive = re-replication, hits mostly activators; hit rate 2.9% among 350,000; further: % of control where 0% means no effect; nearly all actives have a fitted effect of over 50% in size
KB-V1 MDR tox = KB-V1 MDR subline cytotoxicity | KB-V1 MDR cells viability, CellTiter-Glo, 72 h | Potency, µM (titrated, usually from 46.1 µM), usual class: cytotoxic | hit rate 3.4% among 400,000 | AID 1347076; further: on the % scale 0 is the no-effect control and ±100 the full control effect; nearly all actives have a fitted effect of over 60% in size
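Drug-selected KB-V1 cells, grown in DMEM lacking phenol red with 10% FBS, receive compound titrations; after three days at 37 degrees C, surviving cell ATP is quantified by CellTiter-Glo luminescence and responses normalized and curve-fitted.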
SW480 rereplic = induces DNA re-replication in SW480 colon adenocarcinoma cells. Potency, µM (top dose mostly 46.1 µM), for the others: at the top dose re-replication activation, actives largely listed as activators. hit rate 1.8% among 340,000. AID 624297. SW480 DNA re-replication, Hoechst DNA content imaging, 48 h; further: % of control where 0% means no effect; nearly all actives have a fitted effect of over 55% in size
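First, 250 cells per well were seeded. Next, compound or vehicle (23 nL) was pinned in, plates sat 48 hr at 37 C. Finally Hoechst was added for 40 min before fluorescence scanning.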
RORgamma inh = ROR gamma (mouse) transcription inhibition; AID 2551; P51450; Potency, µM (doses to about 53.6 µM), without a hit: at the top dose activity change, negative = inhibition, usual class: inhibitors; Drosophila S2 Gal4-RORgamma UAS-luciferase reporter, 20 h; hit rate 5.4% among 310,000; further: on the % scale 0 is the no-effect control and ±100 the full control effect; nearly all actives have a fitted effect of over 60% in size
Target sequence (P51450 whole entry, looked up, the tested form may be a part): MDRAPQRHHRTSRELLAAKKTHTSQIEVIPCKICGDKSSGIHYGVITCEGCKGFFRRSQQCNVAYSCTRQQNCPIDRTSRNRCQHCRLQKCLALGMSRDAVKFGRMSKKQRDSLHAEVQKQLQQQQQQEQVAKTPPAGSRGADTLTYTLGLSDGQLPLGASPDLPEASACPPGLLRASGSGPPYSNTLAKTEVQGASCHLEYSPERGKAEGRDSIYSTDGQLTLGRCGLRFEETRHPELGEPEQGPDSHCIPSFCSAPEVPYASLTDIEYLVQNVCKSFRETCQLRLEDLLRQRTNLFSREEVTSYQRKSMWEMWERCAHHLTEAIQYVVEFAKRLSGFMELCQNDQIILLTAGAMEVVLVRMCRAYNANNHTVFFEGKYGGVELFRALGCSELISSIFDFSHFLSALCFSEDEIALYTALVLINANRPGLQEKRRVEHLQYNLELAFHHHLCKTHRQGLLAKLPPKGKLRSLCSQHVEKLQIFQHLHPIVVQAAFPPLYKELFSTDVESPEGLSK
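In this cell-based reporter format, copper sulfate (700 uM final) drives Gal4–ROR gamma fusion expression from a metallothionein promoter in Drosophila Schneider cells; compounds preincubated 1 hr, reporter read after 20 hr at ambient temperature.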
Gal4-VP16 FLuc = inhibits Gal4-VP16 luciferase reporter, ROR gamma counter-screen; Drosophila S2 Gal4-VP16 UAS-luciferase, luminescence, 20 h; Potency, µM (titrated, usually from 53.6 µM), inactives show at the highest dose activity, negative = inhibition, actives largely listed as inhibitors; hit rate 3.5% among 310,000; AID 2546;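 further: Gal4-VP16 expression switched on by copper sulfate through the metallothionein promoter; on the % scale 0 is the no-effect control and ±100 the full control effect; nearly all actives have a fitted effect of over 50% in size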
* = called active by the depositor; i = inactive; ? = inconclusive; / = no result shown. The call rests on the fitted dose curve; in most records, active means well fitted curve in the direction sought with a large enough effect; inconclusive means small, poorly fitted or top-dose-only effect, or another doubt; inactive means no such curve, though single readings can be large; an effect the other way counts as inactive or inconclusive. Potency means the concentration at half of the fitted maximal effect.

SMILES	KB-3-1 tox	MCF10A rereplic	KB-V1 MDR tox	SW480 rereplic	RORgamma inh	Gal4-VP16 FLuc
Cc1cc(C)nc(SCc2nnc(SCC(=O)Nc3nc(-c4ccccc4)cs3)n2-c2ccccc2)n1	i	11.5%	i	-1.2%	4.8%	-6.2%
Cc1ncoc1C(=O)NC1CCCc2c1cnn2-c1cc(F)cc(F)c1 (stereo not given)	i	/	?	/	/	/
O=C(O)c1ccc(-c2noc(-c3ccccc3F)n2)cc1	?	4.6%	i	-5.7%	/	10µM*
C=CCN=C1N[C@@H](c2ccc(Br)cc2)C(C(=O)OC)=C(C)N1Cc1ccccc1	i	/	i	/	28.8%	-14.4%
N#Cc1c(C(F)(F)F)cc(-c2cccs2)nc1SCC(=O)Nc1ccccc1F	i	/	i	/	/	/
Cc1cc2ccccc2cc1C(=O)c1ccccc1	i	?	i	?	/	/
CC1(C)CC(=O)C2=C(C1)OC1=C(C(=O)CC(C)(C)C1)C2c1ccc(O)cc1O	i	?	i	3.16µM*	3.16µM*	6.31µM*
COc1ccc2c(c1)O[C@@H](c1cccc(C(F)(F)F)c1)[C@H](OC(=O)Nc1cc(OC)c(OC)c(OC)c1)C2=O	/	/	/	/	-5.6%	-1.7%
CN(C)S(=O)(=O)c1cccc(-c2nnc(-c3ccccc3)o2)c1	i	17.4%	23.1µM*	0.6%	36.4%	?
CCN(CC)S(=O)(=O)c1ccc(NC(=S)NC(=O)C(C)C)cc1	i	-9.6%	i	-8.7%	12.6µM*	?
NC(N)=N/N=C/c1ccc(OS(=O)(=O)c2ccccc2)cc1	i	18.4µM*	i	5.8µM*	?	-2.8%
Cc1cc2n(c(=O)c1C#N)CCCN2c1cccc(Cl)c1	i	2.6%	13µM*	-2.0%	38.2%	-3.2%
C#CCNC(=O)C1CCN(c2ccc(S(=O)(=O)N3CCOCC3)cc2Cl)CC1	?	3.4%	?	9.3%	39.6%	-7.4%
CCC(C(=O)N1CCCC1)n1nc(C)c2c(C)n(-c3ccccc3)nc2c1=O (stereo not given)	i	-0.4%	i	20.6µM*	-16.5%	9.1%
Cc1ccc(CNC(=O)C2CC(c3cc(C(F)(F)F)cc(C(F)(F)F)c3)=NO2)o1 (stereo not given)	i	9.2µM*	i	?	33.2%	6.1%
S=C(NCc1ccco1)Nc1ccccc1Cl	i	-1.4%	i	-0.4%	10µM*	16.4%
Cc1cc(=O)n(CC(=O)Nc2ccc(Cl)c(Cl)c2)c(-n2nc(C)cc2C)n1	?	/	i	/	/	/
C1CCCC1	/	/	/	/	9.3%	-1.8%
Cc1ccccc1C(=O)NC(=S)NCC1CCCO1 (stereo not given)	i	-4.9%	i	-6.8%	14.1µM*	?
Cc1ccnc(NC(=O)CN(C)S(=O)(=O)c2cccc3nsnc23)c1	i	-11.1%	?	-1.6%	10.6%	3.8%
CC(=O)Nc1cccc(/C(C)=N/NC(=O)c2ccc(Cl)cc2Cl)c1	i	1.9%	i	?	37.5%	-4.0%
O=C(Nc1ccc2c(c1)OCO2)c1ccc(S(=O)(=O)NCC2CCCO2)cc1 (stereo not given)	i	-1.2%	i	-5.1%	14.8%	-3.1%
Cc1cccc2cc3c(nc12)SC(=NCC1CCCO1)N(Cc1ccco1)C3 (stereo not given)	i	?	i	5.8µM*	2.82µM*	3.16µM*
COCCNC(=O)C1(C)CCCN(C(=O)c2ccc(OC)c(OC)c2)C1 (stereo not given)	i	/	i	/	/	/
CN(C)C1=NCCN1CCCC1CCCCC1	i	?	i	23.1µM*	/	/
CCOC(=O)CC(NC(=O)CCc1c(C)nc2c(-c3ccccc3)c(C)nn2c1C)c1ccc(C)cc1 (stereo not given)	i	/	i	/	/	/
CCCNC(=O)c1ccccc1NC(=O)c1ccccc1N(C)S(=O)(=O)c1ccc(C)cc1	18.4µM*	?	?	?	-5.4%	-3.3%
CCCNC(=O)C[C@H]1CC[C@@H]2[C@H](COC[C@@H](O)CN2C(=O)c2ccccn2)O1	i	/	i	/	/	/

Compound activity (PubChem BioAssay)
